Source: PubChem BioAssay (several laboratories)
In the library only some 3.3% were active in any assay of this set; here they are far more common.
MazF activator: activators of E. coli MazEF toxin-antitoxin RNase. activation, % at 20 µM. 350,000 compounds, 0.32% hits. FAM/BHQ RNA-DNA oligo cleavage fluorescence, 5 h; in the data active means activation above about 50%
Target sequence (P0AE70 whole entry, looked up): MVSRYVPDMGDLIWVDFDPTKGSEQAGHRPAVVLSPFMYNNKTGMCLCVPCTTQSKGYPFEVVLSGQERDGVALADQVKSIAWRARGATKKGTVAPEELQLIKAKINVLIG
Anthrax LF prot: anthrax lethal factor protease inhibition | P15917 | multiplex microsphere protease cleavage assay, LF | inhibition, % at 10 µM | 360,000 compounds, 0.12% hits; further: plate controls were buffer without enzyme for full effect and enzyme alone for no effect
BoNT F protease: inhibitors of Botulinum neurotoxin F light chain protease | Multiplex microsphere protease cleavage assay, flow cytometry | inhibition, % at 10 µM | 360,000 compounds, 0.22% hits; in the data active means inhibition above about 35%, passing the limit was not always enough; inconclusive means no clear call, values can overlap the other calls; further: plate controls were buffer without enzyme for full effect and enzyme alone for no effect
PriA SSB inh: K. pneumoniae PriA-SSBct interaction inhibition | inhibition, % at 33 µM | AlphaScreen SSBct-PriA binding, biotinylated peptide | AID 1272365 | 430,000 compounds, 0.6% hits; in the data active means inhibition mostly above about 37%, no sharp cut-off; inactive means mostly below about 20%;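 further: plate controls were negative control peptide for no effect and reference peptide for full effect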
BoNT A protease: inhibitors of Botulinum neurotoxin A light chain protease. multiplex microsphere protease substrate cleavage, flow cytometry. inhibition, % at 10 µM. AID 588499. 360,000 compounds, 0.17% hits; further: plate controls were buffer without enzyme for full effect and enzyme alone for no effect
Bead autofluor: counter-screen for toxin protease inhibitors: compound fluorescence. compound autofluorescence counterscreen, microsphere flow cytometry; hits give high values. fluorescence intensity (concentration not given with the values). 360,000 compounds, 3.1% hits; in the data active means fluorescence intensity above about 16000; inconclusive means no clear call, values can overlap the other calls
Numbers without * were called inactive; ? = inconclusive; / = no result given; ! = a repeat was not active. Unless noted, no stated cut-off is given here; in the data, active means inhibition above about 30%; inconclusive means no clear call, values can overlap the other calls; inactive means below that.

SMILES	MazF activator	Anthrax LF prot	BoNT F protease	PriA SSB inh	BoNT A protease	Bead autofluor
COc1ccc(CC(=O)NNC(=O)c2ccc(SCc3cc(F)ccc3F)c([N+](=O)[O-])c2)cc1	-20	-1	1	-6	0	22474*
COc1ccc(Oc2ccc3c(C(F)(F)F)cc(C(F)(F)F)nc3n2)cc1	-13	0	-2	-15	?	22263*
O=C1c2cccc3c(N4CCCCC4)ccc(c23)C(=O)N1c1cccc(O)c1	24	-2	1	-36	5	5354
COc1ccc(N/C=C2\C(=O)CCc3c2oc2cc(Cl)c(O)c(Cl)c32)cc1	120*	-5	-15	-7	0	3921
CCOc1ccc(C2=Nn3cnnc3SC2)cc1	-18	2	2	-10	1	22944*
O=C(Nc1nnc(-c2ccc(F)cc2)s1)c1cccc2ccccc12	/	/	/	-11	/	/
COc1ccc(-c2ccc(SCC(=O)N3CCCC3)nn2)cc1OC	8	0	6	-17	3	19444*
Nn1c(COc2ccccc2)nnc1SC(F)F	6	-3	-2	0	0	23749*
CC(=NNC(=S)N1CCN(c2ccccn2)CC1)c1ccccn1	11	-13	-43	1	2	3019
CC(OC(=O)CN1C(=O)NC2(CCCC2)C1=O)C(=O)c1ccccc1 (configuration not stated)	11	-25	-194	0	-129	?
CCc1ccc(CSc2nccn2-c2ccccc2)cc1	-8	-1	-10	63*	-1	3017
O=c1cc(-c2ccccn2)[nH]c(-c2ccccn2)c1	/	/	/	96*	/	/
COc1ccc(-c2ccc(N3CCCC(C(=O)Nc4ccc(C(C)=O)cc4)C3)nn2)cc1 (configuration not stated)	/	/	/	1	/	/
COc1ccc(CC(=O)NCc2ccccc2Cl)cc1S(=O)(=O)N1CCOCC1	-3	1	-1	-13	0	23297*
O=C1OC2CC1N(S(=O)(=O)c1cccs1)C2 (configuration not stated)	/	/	/	-5	/	/
CC(c1ccccc1)C1C(C#N)=C(N)OC2=C1C(=O)CC(C)(C)C2 (configuration not stated)	-3	-1	0	2	-2	23366*
Cc1ccc2sc(N(CCCN(C)C)C(=O)c3ccc(S(=O)(=O)N(C)C4CCCCC4)cc3)nc2c1C	6	-4	4	40*!	-1	?
CCOC(=O)N1CCC(NC(=O)C2CCN(c3ccc(N4CCOCC4)nn3)CC2)CC1	3	-2	0	-6	-1	23805*
COc1ccccc1OC(C)C(=O)Nc1nc(-c2ccc(S(=O)(=O)N3CCOCC3)cc2)cs1 (configuration not stated)	-10	-2	-6	-4	?	23958*
CC(=O)/C(=C\N(C)C)Sc1ccc(C)cc1	3	?	38*	-5	-1	3560
Nc1c(NCCCN2CCOCC2)c2ccccc2oc1=O	4	2	-5	3	-4	21802*
O=C(Cn1ccc(NC(=O)OCc2ccccc2)nc1=O)NCc1ccc2c(c1)OCO2	58*	-5	9	-16	0	3953
CCN(CC)NC(=S)Nc1ccccc1	1	-2	2	-4	1	22619*
O=C(c1cnc2ccccc2n1)N(CCCN1CCOCC1)c1nc2c(F)cc(F)cc2s1	/	/	/	-14	/	/
O=C(NCC[C@H](O)c1cccs1)C1CCC1	/	/	/	-23	/	/
SMILES	MazF activator	Anthrax LF prot	BoNT F protease	PriA SSB inh	BoNT A protease	Bead autofluor
COc1ccc(-n2nnnc2S(=O)(=O)Cc2ccc(C(=O)O)cc2)cc1	1	-11	3	-7	6	17765*
C=CCn1c(=O)c2c3c(sc2n2c(Nc4ccc(OC)cc4)nnc12)CCCC3	5	-5	5	5	-1	3719
O=C(Nc1ccc2oc(-c3ccccc3)nc2c1)C1CCCO1 (configuration not stated)	7	-2	-30	-3	-2	2092
N#Cc1ccsc1N	/	/	/	-11	/	/
CC(=O)C12CCCCC1CC1C3CC(C)C4(O)CC(=O)CCC4(C)C3CCC12C (configuration not stated)	2	10	35*	3	1	3351
O=C(CSC1=NNC(c2ccccn2)S1)Nc1cccc(Cl)c1 (configuration not stated)	13	-24	?	42*	4	3921
Cn1c(NCc2ccccc2)nc2c1c(=O)n(Cc1ccc(Br)cc1)c(=O)n2C	-1	1	1	8	-1	3167
